Data from PubChem BioAssay AID686978 (National Center for Advancing Translational Sciences (NCATS), 2013).
Hit rate of the full screen: of about 420,000 compounds, about 64,000 (15%) were called active. Inconclusive results (about 27%) are left out. These entries were drawn from the full list. Unmarked numbers belong to inactive results. Calls follow the shape of the dose curve; as a rule, active = well fitted inhibition curve with a large enough effect; inconclusive = small, poorly fitted or top-dose-only effect; inactive = flat fitted curve, though single readings scatter.
% is scaled to controls: 0 for no effect and ±100 for the full control effect; potency is read from the fitted curve at half-maximal effect.

Assay: qHTS for Inhibitors of human tyrosyl-DNA phosphodiesterase 1 (TDP1): qHTS in cells in absence of CPT; also: nearly all actives have a fitted effect of over 55% in size
Conditions: DT40 Tdp1-/- hTDP1 cells, no CPT, ATP luminescence, 48 h; activity change, negative = growth inhibition: at 46.2 µM (top of the series)
Outline: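 DT40 Tdp1-/-;hTDP1 cells, no CPT (DMSO vehicle only), 400 cells/well; compounds pin-transferred; ≥48 hr, 37 °C; CellTiter-Glo 30 min RT dark, luminescence read.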
In the case of `CC(=O)Nc1ccc(S(=O)(=O)NNC(=O)CCc2ccccc2)cc1`, the “activity change, negative = growth inhibition” value is reported as -3.77%.
In the case of `Cn1c(=O)c2cc(S(=O)(=O)NCCC(=O)Nc3ccc(F)cc3F)ccc2n(C)c1=O`, the “activity change, negative = growth inhibition” value is reported as -27.1%.
In the case of `CN(C)c1ccc(/C=c2\[nH]c(=O)/c(=C/c3ccc(N(C)C)cc3)[nH]c2=O)cc1`, the “activity change, negative = growth inhibition” value is reported as -15.2%.
For `CN(NC(=O)C1CC(=O)N(c2ccccc2)C1)C1=NS(=O)(=O)c2ccccc21` (stereo not drawn), the “activity change, negative = growth inhibition” value was 9.53%.
In the case of `CCCCCc1c(Cc2ccccc2)ncn1CCc1ccccc1OC`, the Potency is reported as 2.59 µM (active).
In the case of `Cc1c(S(=O)(=O)N2CC(C)CC(C)C2)c(=O)n(C)c(=O)n1C` (stereo not drawn), the “activity change, negative = growth inhibition” value is reported as 6.33%.
In the case of `Cc1ccc(C(=O)NC(=S)NCCN2CCOCC2)cc1`, the “activity change, negative = growth inhibition” value is reported as -6.71%.
With `C=CCc1cc(C)ccc1OCCCn1ccnc1` the “activity change, negative = growth inhibition” value was -29.9%.
For `Cc1cccc(NC(=S)N2CCCC(c3nc4ccccc4[nH]3)C2)c1` (stereo not drawn), the “activity change, negative = growth inhibition” value was 7.85%.
In the case of `COc1cc2ccccc2cc1C(=O)Nc1ccc(S(=O)(=O)Nc2cc(C)on2)cc1`, the “activity change, negative = growth inhibition” value is reported as -5%.
For `COc1ccccc1OCCNC(=O)C(CCSC)NC(=O)COc1ccccc1` (stereo not drawn), the “activity change, negative = growth inhibition” value was 12.3%.
For `NC(CSC12CC3CC(CC(C3)C1)C2)C(=O)O` (stereo not drawn), the “activity change, negative = growth inhibition” value was -1.44%.
In the case of `CN1CCN(Cc2c(C(=O)N3CCc4ccccc4C3)nc3ccc(Cl)cn23)CC1`, the “activity change, negative = growth inhibition” value is reported as 12.3%.
With `COc1ccc(CNC(=O)COc2cccnc2[N+](=O)[O-])cc1` the “activity change, negative = growth inhibition” value was 20.7%.
With `O=c1oc2ccc(C#CC3(O)CCCCC3)cc2cc1-n1cc(-c2ccsc2)nn1` the “activity change, negative = growth inhibition” value was -28.1%.
For `CCCCCc1c(-c2ccc(OC)c(OC)c2)ncn1CCc1ccccc1OC`, the Potency was 2.59 µM (active).
In the case of `Cc1cc(NC(=O)c2cc3ccccc3o2)no1`, the “activity change, negative = growth inhibition” value is reported as -2.49%.
In the case of `O=C(CSc1nnc(N2CCOCC2)n1-c1cccc(F)c1)N1CCN(c2ccccn2)CC1`, the “activity change, negative = growth inhibition” value is reported as -13.3%.
With `CC(C)CC1C(=O)N(Cc2cn(Cc3ccco3)nn2)CCS(=O)(=O)N1Cc1ccc(-c2ccc(Cl)c(Cl)c2)cc1` (stereo not drawn) the Potency was 20.6 µM (active).
In the case of `O=C(CN1CCCCCC1)Nc1c(Cl)cc(Cl)cc1Cl`, the “activity change, negative = growth inhibition” value is reported as -6.89%.
In the case of `Cc1ccc(/C=C(\C#N)C(=O)Nc2cccc3ncccc23)o1`, the Potency is reported as 25.9 µM (active).
For `CCOC(=O)C1CCN(C(=O)CSc2cc(=O)n(C)c3ccccc23)CC1`, the “activity change, negative = growth inhibition” value was -17.7%.
With `CCOC(=O)c1cc(-c2ccc(F)cc2)n(CC(=O)NCc2ccccn2)c1C` the “activity change, negative = growth inhibition” value was -1.43%.
In the case of `O=C(O)c1ccc(Cn2c(=S)[nH]c3cc(Cl)ccc3c2=O)cc1`, the “activity change, negative = growth inhibition” value is reported as -6.36%.
For `CCOc1ccc(-n2c(SC(C)C(=O)OC)nc3c(c2=O)SCC3)cc1` (stereo not drawn), the “activity change, negative = growth inhibition” value was -8.8%.
For `CC1CC(C)CN(C/C=C/c2ccccc2[N+](=O)[O-])C1` (stereo not drawn), the “activity change, negative = growth inhibition” value was -22.6%.
In the case of `COc1ccc(N2C(=O)C3CCCN3C2c2cc(OC)c(OC)cc2OC)cc1` (stereo not drawn), the “activity change, negative = growth inhibition” value is reported as -20.9%.
In the case of `O=C(O)Cn1c(Cc2ccccc2)nc2ccccc21`, the “activity change, negative = growth inhibition” value is reported as 4.87%.
With `O=C1N=C(N2CCOCC2)S/C1=C\C=C/c1ccccc1` the “activity change, negative = growth inhibition” value was -25.6%.
In the case of `Fc1ccc(Nc2nnns2)cc1`, the Potency is reported as “inactive”.
In the case of `COc1cccc(-c2nc(Nc3ccncc3)c3ccccc3n2)c1`, the Potency is reported as 10.3 µM (active).
With `COc1ccc(N(CC(=O)N2CCCCCC2)S(=O)(=O)c2ccccc2)cc1` the “activity change, negative = growth inhibition” value was -21.7%.
For `Cc1cccc(OCc2ccc(C(=O)Nc3ccc(F)cc3)cc2)c1`, the “activity change, negative = growth inhibition” value was -17.5%.
In the case of `O=C(O)[C@@H]1CCCN1c1ncnc2sc3c(c12)CCC3`, the “activity change, negative = growth inhibition” value is reported as -3.66%.
For `CCOC(=O)c1[nH]cnc1C(=O)Nc1ccccc1C`, the “activity change, negative = growth inhibition” value was -3.94%.
In the case of `Cc1cc(NC(=O)CSc2nccn2-c2ccc([N+](=O)[O-])cc2)no1`, the “activity change, negative = growth inhibition” value is reported as 2.54%.
For `CCCCCn1c(CCNC(=O)c2ccc(F)cc2)nc2ccccc21`, the Potency was 18.4 µM (active).
With `Cc1ccc(NC(=S)N/N=C2/CCCc3c(C)cc(C)cc32)cc1` the “activity change, negative = growth inhibition” value was -5.78%.
For `CNC(=O)C1CN(C(=O)c2cccc(S(=O)(=O)N3CCc4ccccc43)c2)c2ccccc2O1` (stereo not drawn), the Potency was 5.8 µM (active).
With `CCC(O)CNc1nc(-n2nc(C)cc2C)nc2sc3c(c12)CC(C)(C)OC3` (stereo not drawn) the Potency was 10.3 µM (active).
With `COc1ccccc1C(=O)NC(CCSC)C(=O)NNC(=O)c1csc(N2CCOCC2)n1` (stereo not drawn) the “activity change, negative = growth inhibition” value was -22%.
In the case of `Fc1ccc2nc(-c3ccccc3)nc(SCc3nnc(-c4ccccc4)o3)c2c1`, the Potency is reported as 23.1 µM (active).
With `COc1cccc(CNC(=O)C2CC(=O)N(C3CCCCCCC3)C2)c1` (stereo not drawn) the “activity change, negative = growth inhibition” value was 3.44%.
In the case of `O=C(CCC(=O)OCC(F)(F)C(F)F)NCc1ccccc1`, the “activity change, negative = growth inhibition” value is reported as -4.18%.
With `COc1cccc(NC(=O)C(Sc2nnnn2C)c2ccccc2)c1` (stereo not drawn) the “activity change, negative = growth inhibition” value was 10.7%.
For `CC1CC(C)CN(CCCNC(=O)Cn2ncc3c([nH]c4ccccc43)c2=O)C1` (stereo not drawn), the “activity change, negative = growth inhibition” value was -5.59%.
In the case of `CCOc1ncccc1C(=O)N(C)CC(=O)Nc1ccc(F)cc1`, the “activity change, negative = growth inhibition” value is reported as -0.0857%.
With `COc1cccc(C2CC(c3ccccc3)=NN2S(=O)(=O)c2ccccc2)c1OC` (stereo not drawn) the Potency was 25.9 µM (active).
In the case of `Cc1nc2ccc(C(=O)N/N=C/c3ccc(O)cc3)cc2[nH]1`, the “activity change, negative = growth inhibition” value is reported as -4.18%.
With `O=C(CNC(=O)OCc1ccccc1)Oc1cc2oc(=O)cc(-c3ccccc3)c2cc1Cl` the Potency was 8.2 µM (active).
In the case of `O=[N+]([O-])c1cccc(/C=N/Nc2ncc(Br)cn2)c1`, the “activity change, negative = growth inhibition” value is reported as -9.68%.
With `O=C(CN1C(=O)NC2(CCCCCC2)C1=O)NCc1ccc(F)cc1` the “activity change, negative = growth inhibition” value was 3.82%.
For `COc1ccc(S(=O)(=O)n2nc(C)c(S(=O)(=O)N3CCOCC3)c2C)cc1`, the “activity change, negative = growth inhibition” value was 18.8%.
